Source: PubChem BioAssay AID1159580 (chemical genetic matrix, 2015)
“And” between values parts separate entries of the source, which are not always exact repeats. Equal values may be shown once. The whole screen tested about 5,500 compounds, of which about 2,000 (36%) were called active. Not shown: some 18% with an inconclusive outcome. No stated cut-off is given here; in the data, active means normalized growth mostly below about 0.91 (no sharp cut-off); inconclusive means no clear call, values can overlap the other calls; inactive means mostly above about 0.92. This is one part of the list.

Assay: chemical genetic growth profiling, strain panel (AID 1159580);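 further: tested at 20 µM; growth read once vehicle control cultures reached saturation at 30 °C; 1 = growth at the plate median or of vehicle wells; lower values mean less growth of the strain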
Details: S. cerevisiae deletion strains, growth OD

Measured: normalized growth

S=c1nc[nH]c2nc[nH]c12
inactive: locus YAL013W, strain DEP1, active compounds read low 0.996 | locus YAL021C, strain ccr4, active compounds read low 1.02 | locus YAL026C, strain drs2, active compounds read low 0.991 | locus YAL030W, strain snc1, active compounds read low 1.02 | locus YBL061C, strain skt5, active compounds read low 1.02 | locus YBR009C, strain hhf1, active compounds read low 0.997 | locus YBR021W, strain FUR4, active compounds read low 0.997 | locus YBR023C, strain chs3, active compounds read low 1.02 | locus YBR171W, strain sec66, active compounds read low 0.976 | locus YBR229C, strain ROT2, active compounds read low 1 | locus YBR231C, strain swc5, active compounds read low 1.02 | locus YBR279W, strain paf1, active compounds read low 1 | locus YCL011C, strain gbp2, active compounds read low 0.972 | locus YCL016C, strain dcc1, active compounds read low 1.01 | locus YCL029C, strain bik1, active compounds read low 0.976 | locus YCL069W, strain vba3, active compounds read low 0.964 | locus YCR088W, strain abp1, active compounds read low 0.977 | locus YDL005C, strain med2, active compounds read low 0.988 | locus YDL035C, strain GPR1, active compounds read low 1 | locus YDL040C, strain nat1, active compounds read low 1.02 | locus YDL074C, strain BRE1, active compounds read low 1 | locus YDL101C, strain DUN1, active compounds read low 0.996 | locus YDL134C, strain PPH21, active compounds read low 1.01 | locus YDL185W, strain tfp1, active compounds read low 0.964 | locus YDL192W, strain arf1, active compounds read low 0.974 | locus YDR001C, strain nth1, active compounds read low 0.972 | locus YDR069C, strain doa4, active compounds read low 1.02 | locus YDR101C, strain arx1, active compounds read low 1 | locus YDR137W, strain rgp1, active compounds read low 1.02 | locus YDR150W, strain NUM1, active compounds read low 0.999 | locus YDR159W, strain sac3, active compounds read low 0.985 | locus YDR162C, strain NBP2, active compounds read low 0.996 | locus YDR195W, strain ref2 0.992 | locus YDR297W, strain sur2, active compounds read low 1.02 | locus YDR318W, strain mcm21, active compounds read low 0.977 | locus YDR334W, strain swr1, active compounds read low 1.05 | locus YDR335W, strain msn5, active compounds read low 1.01 | locus YDR388W, active compounds read low 0.999 | locus YDR392W, strain spt3, active compounds read low 1.01 | locus YDR502C, strain sam2, active compounds read low 0.991 | locus YEL003W, strain gim4, active compounds read low 0.963 | locus YEL037C, strain rad23, active compounds read low 0.977 | locus YEL061C, strain CIN8 (second series), active compounds read low 0.992 | locus YEL061C, strain CIN8, active compounds read low 0.991 | locus YER015W, strain faa2, active compounds read low 1.01 | locus YER016W, strain bim1, active compounds read low 1 | locus YER110C, active compounds read low 0.969 | locus YER111C, strain swi4, active compounds read low 0.966 | locus YER155C, strain BEM2 (second series), active compounds read low 0.963 | locus YER155C, strain BEM2, active compounds read low 0.99 | locus YER167W, strain BCK2, active compounds read low 0.987 | locus YFR010W, strain ubp6, active compounds read low 0.987 | locus YGL078C, strain dbp3, active compounds read low 0.984 | locus YGL086W, strain mad1, active compounds read low 1.01 | locus YGL167C, strain pmr1, active compounds read low 1.01 | locus YGL173C, strain kem1, active compounds read low 1 | locus YGL227W, strain vid30, active compounds read low 0.975 | locus YGL240W, strain doc1, active compounds read low 1.01 | locus YGL248W, strain PDE1, active compounds read low 0.995 | locus YGL253W, strain hxk2, active compounds read low 1.02 | locus YGR078C, strain PAC10, active compounds read low 1 | locus YGR135W, strain pre9, active compounds read low 0.941 | locus YGR252W, strain gcn5, active compounds read low 0.979 | locus YHR013C, strain ard1, active compounds read low 1.06 | locus YHR027C, strain rpn1, active compounds read low 1.01 | locus YHR030C, strain SLT2, active compounds read low 0.999 and 1.02 | locus YHR079C, strain IRE1 (second series), active compounds read low 0.983 | locus YHR079C, strain IRE1, active compounds read low 1 | locus YHR094C, strain hxt1, active compounds read low 0.987 | locus YHR129C, strain ARP1, active compounds read low 1 | locus YHR142W, strain chs7, active compounds read low 0.999 | locus YHR200W, strain rpn10, active compounds read low 0.98 | locus YIL066C, strain RNR3, active compounds read low 1 | locus YIL073C, strain SPO22, active compounds read low 0.934 | locus YIL125W, strain kgd1, active compounds read low 0.994 | locus YIR030C, strain dcg1, active compounds read low 0.974 | locus YJL092W, strain hpr5, active compounds read low 0.986 | locus YJL095W, strain BCK1 (second series), active compounds read low 1.01 | locus YJL095W, strain BCK1, active compounds read low 0.983 and 1.02 | locus YJL115W, strain asf1, active compounds read low 0.972 | locus YJL129C, strain trk1, active compounds read low 0.97 | locus YJL134W, strain LCB3, active compounds read low 0.984 | locus YJL154C, strain vps35, active compounds read low 0.967 | locus YJL164C, strain tpk1, active compounds read low 0.988 | locus YJL166W, strain qcr8, active compounds read low 1.01 | locus YJL168C, strain set2, active compounds read low 0.989 | locus YJL187C, strain SWE1 (second series), active compounds read low 0.997 | locus YJR043C, strain POL32, active compounds read low 1 | locus YJR066W, strain TOR1, active compounds read low 0.975
